Screens as filed in PubChem.
The list is not random: actives were taken first. Their share in the collection is about 12%.
RORg inh – qHTS for inhibitors of ROR gamma transcriptional activity. Drosophila S2 Gal4-RORgamma UAS-luciferase reporter, 20 h. AID 2551, 2010. Potency, µM (top dose mostly 53.6 µM), actives largely listed as inhibitors. 5.4% of 310,000 active. Nuclear receptor ROR-gamma (Mus musculus), P51450; also: nearly all actives have a fitted effect of over 60% in size
Target sequence (P51450 whole entry, looked up, the tested form may be a part): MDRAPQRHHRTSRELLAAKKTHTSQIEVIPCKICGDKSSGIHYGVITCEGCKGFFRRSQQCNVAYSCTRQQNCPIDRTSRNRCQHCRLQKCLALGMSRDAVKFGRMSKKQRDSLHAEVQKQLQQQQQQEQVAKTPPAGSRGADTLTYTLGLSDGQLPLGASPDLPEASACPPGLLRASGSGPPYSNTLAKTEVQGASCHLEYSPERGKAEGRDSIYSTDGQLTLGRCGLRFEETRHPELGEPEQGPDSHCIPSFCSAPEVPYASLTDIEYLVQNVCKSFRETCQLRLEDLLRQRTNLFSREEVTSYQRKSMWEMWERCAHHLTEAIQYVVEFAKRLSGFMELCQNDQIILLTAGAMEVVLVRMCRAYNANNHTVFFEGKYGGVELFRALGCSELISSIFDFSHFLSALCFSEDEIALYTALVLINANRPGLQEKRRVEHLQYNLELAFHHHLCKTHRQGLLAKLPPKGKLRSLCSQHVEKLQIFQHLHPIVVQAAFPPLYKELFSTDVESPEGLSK
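Schneider cells (Drosophila), stable Gal4 DBD–ROR gamma + UAS-luc; 1 hr cmpd preincubation; Cu2+ induction 700 uM final; 20 hr ambient; luminescence.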
Sfp PPTase inh – qHTS Assay for Inhibitors of Bacillus subtilis Sfp phosphopantetheinyl transferase (PPTase). AID 1490, 2009. Potency, µM, most hits filed as inhibitors. 3.5% of 310,000 active. Biochemical Sfp PPTase activity, qHTS. 4'-phosphopantetheinyl transferase ffp (Bacillus subtilis), Q9F4F7;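 also: the enzyme is Sfp with the accession as filed and its product quenches rhodamine fluorescence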
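After 15 min at room temperature with compound, 15 nM Sfp received 5 uM rhodamine-CoA plus 12.5 uM BHQ-2-ybbR (50 mM Hepes pH 7.6, 10 mM MgCl2). Rate came from the fluorescence difference over 30 min, ex 525/em 598 nm.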
Gal4-VP16 FLuc – VP16 counterscreen qHTS for inhibitors of ROR gamma transcriptional activity; 3.5% of 310,000 active; Potency, µM (top dose mostly 53.6 µM), hits mostly inhibitors; AID 2546, 2010; Drosophila S2 Gal4-VP16 UAS-luciferase, luminescence, 20 h;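 also: Gal4-VP16 expression switched on by copper sulfate through the metallothionein promoter; nearly all actives have a fitted effect of over 50% in size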
ALDH1A1 inh – qHTS Assay for Inhibitors of Aldehyde Dehydrogenase 1 (ALDH1A1); Purified ALDH1A1, NADH fluorescence, propionaldehyde substrate; 7.3% of 220,000 active; AID 1030, 2008; Potency, µM (series often up to 75.3 µM), actives largely listed as inhibitors; Aldehyde dehydrogenase 1A1 (Homo sapiens), P00352; active = well fitted inhibition curve with a large enough effect, not every such curve was filed as active; inconclusive = small, poorly fitted or top-dose-only effect, or another doubt; inactive = no such curve, though single readings can be large or run the other way
PLK1 PBD inh – qHTS for Inhibitors of PLK1-PDB (polo-like kinase 1 - polo-box domain): Primary Screen | Plk1 PBD binding of FITC phosphopeptide, fluorescence polarization | Serine/threonine-protein kinase PLK1 (Homo sapiens), P53350 | 2.8% of 360,000 active | AID 720504, 2013 | Potency, µM, usual class: inhibitors; also: series mostly up to about 57 µM; nearly all actives have a fitted effect of over 65% in size
Hits are given with their value; n = inactive; u = inconclusive; x = no result given; [ ] = another dose, or the depositor's remark. Unless noted, calls follow the shape of the dose curve; as a rule, active = well fitted curve in the direction sought with a large enough effect; inconclusive = small, poorly fitted or top-dose-only effect, or another doubt; inactive = no such curve, though single readings can be large; an effect the other way counts as inactive or inconclusive.

SMILES	RORg inh	Sfp PPTase inh	Gal4-VP16 FLuc	ALDH1A1 inh	PLK1 PBD inh
O=C(COc1ccccc1)NNC(=O)c1ccc(Cl)cc1	x	x	x	x	n
Cc1occc1C(=O)N/N=C/c1ccccn1	10µM	63.1µM	n	28.2µM	n
Clc1ccc(OCc2nc(-c3ccccn3)no2)c(Br)c1	u	n	u	n	n
Nc1c(C(=O)NC2CCCC2)c2nc3ccccc3nc2n1N	n	32µM	n	n	n
COc1cc(OC)cc(-c2c(Sc3ccccc3)c3cc(-c4ccc(SC)cc4)ccc3n2C)c1	x	x	x	x	n
FC(F)Oc1ccc(NC(=S)NNc2ccnc3cc(Cl)ccc23)cc1	n	n	n	8.9µM	n
CN(C(=O)c1cccc(NC(=O)Cc2ccc(NC(=O)C3CCCN(S(=O)(=O)c4cccc([N+](=O)[O-])c4)C3)cc2)c1)C1CCCCC1 (stereo not drawn)	x	x	x	x	n
COCCC(=O)N1CCC(Oc2ccc(C(=O)N3CCCCCC3)cc2)CC1	n	n	n	x	11µM
COC(=O)C1=CO[C@@H](C)[C@@H]2CN3CCc4c([nH]c5ccccc45)[C@@H]3C[C@H]12	n	n	n	x	x
Cc1cc(NC(=O)c2sccc2C)n(-c2nc3ccccc3[nH]2)n1	1µM	n	3.55µM	n	n
O=C(Cn1cnc2c(nnn2-c2ccc(F)cc2)c1=O)N1CCCc2ccccc21	n	n	n	28µM	n
CC(=O)NC(=S)Nc1ccccc1F	u	n	u	u	n
O=C(Nc1cnccn1)C1c2ccccc2Oc2ccccc21	u	n	n	n	n
CC(=O)N(CN1C(=O)c2ccccc2C1=O)c1cccc(C)c1	n	n	n	n	n
COc1cc(/C=N/NC(=O)c2ccccn2)cc2c1OCO2	n	50.1µM	n	n	n
CCCCCCOc1ccc(C(=N)N(CCCC)CCCC)c2ccccc12	u	18µM	22µM	x	x
COc1ccc(-c2csc(NC(=O)C3CCCO3)n2)cc1 (stereo not drawn)	n	n	n	22µM	n
CC(C)c1onc(C(=O)Nc2sc3c(c2C#N)CCC3)c1[N+](=O)[O-]	u	56µM	u	13µM	u
O=Cc1ccc(OC2C=CC(c3ccccc3)OC2CO)cc1 (stereo not drawn)	n[10 µM]	n	n[10 µM]	u	x
Cc1cc(C)n(CCCNC(=O)C2CC(=O)N(Cc3ccccc3)C2)n1 (stereo not drawn)	x	x	x	x	n
COC(=O)CC1C(=O)NCCN1C(=O)CSc1nnc(Nc2ccc(OC)cc2)s1 (stereo not drawn)	n	n	u	25µM	n
Cc1oc(=O)oc1CN1CCN(c2cc3c(cc2F)c(=O)c(C(=O)O)c2n3C(C)S2)CC1 (stereo not drawn)	n[10 µM]	n	n	x	x
CCCN1C(=O)/C(=C/c2cc(C)n(C)c2C)SC1=Nc1ccc(OC)cc1	n	n	n	2µM	n
COc1cccc(-c2nnc(SCC3CNC(=O)O3)n2-c2ccc(Cl)cc2)c1 (stereo not drawn)	n	n	n	0.631µM	n
Cc1cccc(C)c1NC(=O)C1(C)CSCC(=O)N1CCOc1ccccc1 (stereo not drawn)	x	x	x	x	n
SMILES	RORg inh	Sfp PPTase inh	Gal4-VP16 FLuc	ALDH1A1 inh	PLK1 PBD inh
COc1ccc(CC(=O)NNC(=O)c2ccccn2)cc1	u	n	n	x	n
CN(C)c1ccc(/C=C(/NC(=O)c2ccccc2)C(=O)N/N=C/c2ccc([N+](=O)[O-])c(O)c2)cc1	n	n	n	3.98µM	n
Cn1nc(C(=O)NCc2ccc(F)cc2)cc1C(=O)NCc1ccc(F)cc1	x	x	x	x	n
Cc1c(CC(=O)N[C@H](C(=O)O)C(C)C)c(=O)oc2cc3c(cc12)CCC(C)(C)O3	n	n	n	x	21µM
OCCCN=C1CCCCC1	x	x	x	n[13.5 µM]	x
Cc1ccc(Cn2c(SCc3cccnc3)nc3c2c(=O)n(C)c(=O)n3C)cc1	n	n	n	n	n
COCc1ccc(CN2CCCC(C(=O)Nc3ccc(-c4cscn4)cc3)C2)o1 (stereo not drawn)	n	n	n	x	n
Cc1ccccc1OCCNC(=O)CSc1ccc(C(F)(F)F)cc1[N+](=O)[O-]	n	n	n	12.6µM	u
CCC(CC)C(=O)N(C)c1c(C)nc2c(OCCOc3ccc(F)cc3)cccn12	x	x	x	x	n
O=C(O)CNC(=O)CC1S/C(=N/N=C2\CSC(=O)N2)NC1=O (stereo not drawn)	n	4µM	n	n	n
COc1ccc(S(=O)(=O)/N=C2/NC(=O)/C(=C\c3ccco3)S2)cc1	n	n	u	18µM	n
O=C(Nc1ccccc1N1CCOCC1)c1cc2ccccc2o1	n	n	n	x	n
CCCN1CCN(C(=O)c2ccc(S(=O)(=O)N(C)c3ccccc3OC)cc2)CC1	x	x	x	x	n
[N-]=[N+]=Nc1nc2c(N)ncnc2n1C1OC(CO)C(O)C1O (stereo not drawn)	n	u	n	n	x
CCOC(=O)c1ccc2ncc(C(=O)OCC)c(Nc3ccc(N4CCOCC4)cc3)c2c1	n	50.1µM	u	n	n
Cc1cccc(-n2cnc3cc(C(=O)N4CCCCC4)ccc32)c1	u	n	n	4µM	n
Cc1ccc(C(=O)NNC(=O)CCCN2C(=O)/C(=C/c3ccccc3Cl)SC2=S)cc1	2.82µM	u	3.16µM	n	n
c1csc(Cn2nnnc2CN2CCN(c3nc4ccccc4s3)CC2)c1	n[10 µM]	n	n	15.8µM	n
NCc1csc(Nc2nncc3ccccc23)n1	x	x	x	x	n
Cc1c(C(=O)NCc2ccc(Cl)c(Cl)c2)sc(=O)n1Cc1ccc(C(=O)N(C)C)cc1	x	x	x	x	n
Cc1ccc(C)c(NC(=O)NCc2ccccn2)c1	n	n	n	x	n
CCc1nc2ccccc2c(NC(=O)CN2CCC(C)CC2)c1C	n	n	n	u	n
O=C(COC(=O)Cn1cnc2ccccc21)Nc1ccc2c(c1)OCCO2	u	n	n	28µM	n
Cc1ccccc1-c1cncnc1NCc1cccnc1	n	79.4µM	n	n	x
CCCCCCCCCc1nc2sc3c(c2c(=O)n1NC(=O)c1ccccc1[N+](=O)[O-])CC(C)(C)OC3	n	n	n	1.4µM	n
SMILES	RORg inh	Sfp PPTase inh	Gal4-VP16 FLuc	ALDH1A1 inh	PLK1 PBD inh
CC1CCCN(c2nc3c(c(=O)n(C)c(=O)n3C)n2Cc2ccccc2)C1 (stereo not drawn)	n	n	n	1.78µM	n
C/C(CC(=O)NC12CC3CC(CC(C3)C1)C2)=N\NC(=O)Cc1cccs1	n	n	u	8.9µM	n
COc1cccc(/C=N/NC(=O)c2ccc(OCc3cccc(Br)c3)cc2)c1	14µM	n	n	n	n
COc1ccc(NS(=O)(=O)c2ccc(C)cc2)c([N+](=O)[O-])c1	n	n	n	x	27µM
Cc1csc(Nc2ccc(C(=O)O)cc2)n1	n	n	n	n	n
Oc1ccc(-c2nc(-c3ccc(O)c(O)c3)cs2)cc1	n	79µM	n	11µM	n
Cc1ccc(C)c(NC(=O)CN(C)C(=O)CSC(C)C(=O)Nc2cc(C)on2)c1 (stereo not drawn)	n	n	n	x	n
CC1(C)[C@@H]2CC[C@@]1(C)C(=O)C2	n	n	n	u	x
CCn1c(=O)c(C(=O)Nc2ccccc2C)c(O)c2ccccc21	n	n	n	n	n
CC1=NN(C(N)=S)C(=O)C1N=Nc1cccc([N+](=O)[O-])c1 (stereo not drawn)	0.501µM	n	1.58µM	x	n
Cc1ccc(S(=O)(=O)N(C)C[C@@H]2OCc3cnnn3CCCC(=O)N([C@H](C)CO)C[C@@H]2C)cc1	x	x	x	x	n
O=C(O)c1ccccc1NS(=O)(=O)c1cccc2ccccc12	x	x	x	n	x
Cn1c(Cc2ccccc2)n[nH]c1=S	u	n	n	n	n
CN(C)c1nc(-c2cccnc2)nc2ccccc12	n	n	n	u	x
OCCN1CCN(Cc2cc(Cl)c3cccnc3c2O)CC1	5.62µM	n	10µM	u	n
COc1ccc(C(=O)Nc2nnc(SCC(=O)Nc3ccc(NC(C)=O)cc3)s2)c(OC)c1	u	n	n	x	n
